Shown are actives, neighbours in structure and some others; about 0.87% of the full set was active somewhere.
FEN1 inhibitor – qHTS Assay for the Inhibitors of Human Flap endonuclease 1 (FEN1); P39748; Recombinant FEN1 flap cleavage, fluorescence, 15 min; Potency, µM (doses to about 114 µM), hits mostly inhibitors; 390,000 tested, 0.35% active; also: nearly all actives have a fitted effect of over 65% in size
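FEN1 at 10 nM preincubated with compounds 15 min at room temperature, then flap DNA substrate added at 50 nM final. Signal read at 0 and 15 min; concentration-response fitted with four-parameter Hill equation.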
BLM helicase inh – qHTS Assay for Inhibitors of Bloom's syndrome helicase (BLM). RecQ-like DNA helicase BLM (Homo sapiens), P54132. Potency, µM (doses to about 56.1 µM), usual class: inhibitors. recombinant BLM DNA unwinding, fluorescence dequenching. 350,000 tested, 0.2% active; also: nearly all actives have a fitted effect of over 35% in size
WRN helicase inh – qHTS for Inhibitors of WRN Helicase; WRN helicase unwinding, fluorescent forked duplex, kinetic; 360,000 tested, 0.46% active; Potency, µM (doses to about 114 µM), most hits filed as inhibitors; also: nearly all actives have a fitted effect of over 55% in size
Target sequence (Q14191 whole entry, looked up): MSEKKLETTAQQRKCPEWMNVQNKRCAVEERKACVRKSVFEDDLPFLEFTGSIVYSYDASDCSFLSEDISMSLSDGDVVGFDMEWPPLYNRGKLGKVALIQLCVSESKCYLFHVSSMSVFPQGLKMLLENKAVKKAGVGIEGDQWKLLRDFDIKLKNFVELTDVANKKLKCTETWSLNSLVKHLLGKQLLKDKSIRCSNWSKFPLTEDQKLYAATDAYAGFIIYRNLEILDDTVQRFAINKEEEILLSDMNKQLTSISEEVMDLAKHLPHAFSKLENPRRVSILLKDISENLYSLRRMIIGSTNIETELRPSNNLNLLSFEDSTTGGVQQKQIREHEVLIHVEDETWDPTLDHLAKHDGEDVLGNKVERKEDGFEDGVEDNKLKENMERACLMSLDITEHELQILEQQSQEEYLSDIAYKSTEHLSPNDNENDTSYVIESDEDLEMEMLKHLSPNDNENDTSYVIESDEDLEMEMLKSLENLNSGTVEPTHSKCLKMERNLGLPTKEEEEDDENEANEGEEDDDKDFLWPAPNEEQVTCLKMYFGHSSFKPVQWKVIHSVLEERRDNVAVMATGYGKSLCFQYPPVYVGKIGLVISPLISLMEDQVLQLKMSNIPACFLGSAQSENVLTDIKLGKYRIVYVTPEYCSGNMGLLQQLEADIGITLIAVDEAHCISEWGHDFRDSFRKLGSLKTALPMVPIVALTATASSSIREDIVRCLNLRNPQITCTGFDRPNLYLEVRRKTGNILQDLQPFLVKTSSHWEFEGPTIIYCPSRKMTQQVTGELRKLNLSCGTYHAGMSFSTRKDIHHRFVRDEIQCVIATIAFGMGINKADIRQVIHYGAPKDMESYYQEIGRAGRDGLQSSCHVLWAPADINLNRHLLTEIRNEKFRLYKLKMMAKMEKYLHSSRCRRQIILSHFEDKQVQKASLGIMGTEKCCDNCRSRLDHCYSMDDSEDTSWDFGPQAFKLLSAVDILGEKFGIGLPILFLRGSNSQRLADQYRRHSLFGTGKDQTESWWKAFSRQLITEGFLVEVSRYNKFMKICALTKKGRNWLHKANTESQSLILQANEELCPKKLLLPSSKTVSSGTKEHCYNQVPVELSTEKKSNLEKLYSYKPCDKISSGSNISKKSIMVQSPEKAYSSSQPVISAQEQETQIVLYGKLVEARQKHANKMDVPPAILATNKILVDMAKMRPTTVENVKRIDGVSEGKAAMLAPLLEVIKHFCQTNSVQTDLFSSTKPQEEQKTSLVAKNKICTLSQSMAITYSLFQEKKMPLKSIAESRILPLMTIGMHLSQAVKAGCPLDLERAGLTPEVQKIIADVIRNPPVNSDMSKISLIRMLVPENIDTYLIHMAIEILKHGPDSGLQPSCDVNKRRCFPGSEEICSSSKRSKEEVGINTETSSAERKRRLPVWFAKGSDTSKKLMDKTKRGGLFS
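WRN at 20 nM final preincubated with compound 15 min at room temperature; reaction started with 100 nM fluorophore/quencher forked duplex oligonucleotide and 2 mM ATP final. Unwinding followed kinetically by red fluorescence (ex 525, em 598 nm).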
APEX1 inh – qHTS Assay for Inhibitors of the Human Apurinic/apyrimidinic Endonuclease 1 (APE1); DNA repair nuclease/redox regulator APEX1 (Homo sapiens), P27695; recombinant APE1, TAMRA/BHQ-2 abasic DNA cleavage fluorescence; Potency, µM (highest dose often 65.8 µM), usual class: inhibitors; 350,000 tested, 0.35% active; AID 2517, 2012; also: nearly all actives have a fitted effect of over 55% in size
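Incision of a quenched TAMRA/BHQ-2 THF abasic-site duplex (50 nM) by 0.75 nM APE1, after 15 min compound preincubation, measured as fluorescence increase over three 60 s reads. Values normalized to buffer, DMSO and NSC13755 control wells.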
RECQ1 helicase – qHTS Assay for Inhibitors of RecQ-Like Dna Helicase 1 (RECQ1); 240,000 tested, 0.54% active; Potency, µM (highest dose often 57.3 µM), actives largely listed as inhibitors; RECQ1 DNA unwinding, red fluorescence kinetic read; also: nearly all actives have a fitted effect of over 30% in size
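50 nM RECQ1T1 preincubated 15 min with compound in Tris pH 8.0 buffer with MgCl2, DTT, Tween-20 and 2.5 ug/ml poly(dI-dC); started with 200 nM TAMRA/BHQ-2 forked duplex and 2 mM ATP. Unwinding read as fluorescence (525/598 nm), two reads 2 h apart.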
A number is an active result; – = inactive; ? = inconclusive; · = not tested or not shown; ! = not confirmed by another sample; [ ] = remark or other dose. Calls follow the shape of the dose curve; as a rule, active = well fitted curve in the direction sought with a large enough effect; inconclusive = small, poorly fitted or top-dose-only effect, or another doubt; inactive = no such curve, though single readings can be large; an effect the other way counts as inactive or inconclusive.

SMILES	FEN1 inhibitor	BLM helicase inh	WRN helicase inh	APEX1 inh	RECQ1 helicase
NCC[C@H](O)C(=O)N[C@@H]1C[C@H](N)[C@@H](O[C@H]2O[C@H](CN)[C@@H](O)[C@H](O)[C@H]2N)[C@H](O[C@@H]2O[C@H](CO)[C@@H](O)[C@H]2O)[C@H]1O	·	·	·	–	·
Cc1cccc(N2C(=O)NC(=O)/C(=C/c3ccc([N+](=O)[O-])o3)C2=O)c1	20µM	–	28.2µM	?	–
N#CC(C#N)=NNc1ccc(S(N)(=O)=O)cc1	39.8µM	–	56.2µM	?	–
Cc1cc(C)cc(N2C(=O)NC(=O)/C(=C/c3cccn3-c3ccc(Cl)cc3)C2=O)c1	–	–	–[11.6 µM]	?	–
c1ccc(CN2CCC3(CCc4ccccc43)CC2)cc1	·	–	·	?	–
CCCCN1C(=O)NC(=O)/C(=C/c2cnc(SC)nc2)C1=O	–	–	39.8µM	–	–
COc1cc(/C=C2\C(=O)NC(=O)N(c3ccccc3)C2=O)c([N+](=O)[O-])cc1OC	–	–	?	–	–
COc1ccc(CN2C(=O)NC(=O)/C(=C/c3ccc([N+](=O)[O-])o3)C2=O)cc1	·	?	·	?	10µM
CCCCn1c(O)c(/C=N/N2CCCCC2c2cccnc2)c(=O)[nH]c1=S (stereo unspecified)	–	–	–	–	–
COc1ccc(C=O)cc1OC	·	·	·	–	–
N#CC1=C(N)Oc2n[nH]c(-c3cccs3)c2C1c1ccco1 (stereo unspecified)	–	–	–	–	31.6µM
CC1(C)OC(c2ccccc2)=C/C(=C/C=C2C(=O)NC(=O)NC2=O)O1	–	–	?	–	25.1µM
O=C(O)CCC(=O)NCCC1=c2ccccc2=N/C1=C\c1c(O)n(Cc2ccc(F)cc2)c(=S)[nH]c1=O	–	–	79.4µM	–	–
Cc1ccc(-n2c(O)c(/C=N/N3CCCCC3c3cccnc3)c(=O)[nH]c2=S)cc1 (stereo unspecified)	–	–	–	–	31.6µM
CCCCC/C=C\C/C=C\C/C=C\C/C=C\CCCC(=O)NCCCC(=O)O	·	–	·	–	–
C[C@H]1O[C@@H](O[C@H]2[C@@H](O)C[C@@H](O[C@H]3[C@@H](O)C[C@H](O[C@H]4CC[C@@]5(C)[C@H](CC[C@@H]6[C@@H]5CC[C@]5(C)[C@@H](C7=CC(=O)OC7)CC[C@]65O)C4)O[C@@H]3C)O[C@@H]2C)C[C@H](O)[C@@H]1O	–	·	·	·	·
Cc1ccc(N2C(=O)NC(=O)/C(=C\C=C\c3ccco3)C2=O)cc1C	?	–	15.8µM	–	28.2µM
Cc1cccc(N2C(=O)NC(=O)/C(=C\C=C\c3ccco3)C2=O)c1	?	–	–	?	22.4µM
O=C1NC(=O)N(Cc2ccc(F)cc2)C(=O)/C1=C/c1cccs1	–	–	39.8µM	–	–
Cc1ccc(N2C(=O)NC(=O)/C(=C/c3ccc(-c4ccc(C(=O)O)c(Cl)c4)o3)C2=O)cc1	?	–	?	?	–
CCN(CC)C(=O)c1ccc(NC(=O)c2cccc(C(F)(F)F)c2)cc1	–	–	–	–	–
CCCCC/C=C\C/C=C\C/C=C\C/C=C\CCCC(=O)N(Cc1ccc(O)c(Cl)c1)Cc1ccc(O)c(Cl)c1	·	31.6µM	·	–	–
COc1ccc2[nH]c3c(c2c1)CCN=C3C	50.1µM	–	–[11.6 µM]	–	?
CCCSC(=O)Cl	·	·	·	–	–
[O-][Cl+2]([O-])O	·	·	·	–	–
SMILES	FEN1 inhibitor	BLM helicase inh	WRN helicase inh	APEX1 inh	RECQ1 helicase
NC(N)=NCCC[C@@H](N)C(=O)O	·	–	·	–	–
Cc1ccc(CCNC(=O)c2cc3cc(S(=O)(=O)N4CCCCC4)ccc3n2C)cc1	?	–	·	·	·
CCc1ccc(N2C(=O)NC(=O)/C(=C\c3cccn3CCOc3ccc(C(C)C)cc3)C2=O)cc1	–	–	–	–	25.1µM
CCCCC/C=C\C/C=C\C/C=C\C/C=C\CCCC(=O)NCC(=O)O	?	–	·	?	3.55µM!
CCC12CCN(CCc3ccc(F)cc3)CC1Oc1c(O)cccc12 (stereo unspecified)	·	·	·	–	·
CC(Cl)(Cl)Cl	·	·	·	–	–
COC(=O)C1=C(C(=O)OC)SC2(S1)C(C(=O)OC)=C(C(=O)OC)Sc1c2ssc1=O	–	·	12.6µM	·	·
CC(C)c1ccc(N2C(=O)NC(=O)/C(=C/c3cnc(-c4ccccc4)nc3)C2=O)cc1	–	–	50.1µM	–	–
Nc1ccc([N+](=O)[O-])cc1N	·	·	·	–	–
CCNc1cc(N2CCN(C)CC2)ccc1[N+](=O)[O-]	–	–	–	–	–
CCOC(=O)N1CCN(/[N+]([O-])=N/Oc2ccc([N+](=O)[O-])cc2[N+](=O)[O-])CC1C (stereo unspecified)	–	–	·	–	–
CCOC(=O)c1c(NS(=O)(=O)c2ccccc2)n(CCCOC)c2nc3ccccc3nc12	–	5.62µM	–	?	–
Cc1ccc(N2C(=O)NC(=O)/C(=C\C=C\c3ccco3)C2=O)cc1	?	–	?	?	?
Nc1cccc2ccccc12	·	·	·	?	–
CSc1ncc(/C=C2/C(=O)NC(=O)N(c3ccc(C(C)C)cc3)C2=O)cn1	–	–	50.1µM	–	–
Clc1ccc(C(c2ccc(Cl)cc2)n2cc[n+](CC(OCc3ccc(Cl)cc3Cl)c3ccc(Cl)cc3Cl)c2)cc1 (stereo unspecified)	79.4µM	·	?	–	?
O=C1NC(=O)N(c2ccc(Cl)cc2)C(=O)/C1=C\c1ccc(Sc2nc3ccccc3[nH]2)o1	79.4µM	–	25.1µM	?	25.1µM
O=C1NC(=O)N(Cc2ccccc2Cl)C(=O)/C1=C/c1cccs1	?	–	?	–	–
C=CCBr	·	·	·	–	–
O=C(CCl)c1ccccc1	·	·	·	–	–
Cc1cc(/C=C2\C(=O)NC(=O)N(c3cccc(F)c3)C2=O)c(C)n1-c1ccc(C(=O)O)c(Cl)c1	–	–	–[11.6 µM]	–	·
C=C(Cl)CCl	·	·	·	–	–
Cc1cccc(N2C(=O)NC(=O)/C(=C\c3cccn3-c3ccc(Cl)cc3)C2=O)c1	–	–	?	–	31.6µM
CN(C)c1ccc(/C=C/C=C2/C(=O)NC(=O)N(c3ccccc3)C2=O)cc1	?	–	17.8µM	–	–
CNc1cc(Cl)c2nonc2c1[N+](=O)[O-]	12.6µM	–	?	–	–
C=CC=O	·	·	·	–	–
O=C(N/N=C/c1c(O)n(Cc2ccc(F)cc2)c(=O)[nH]c1=O)c1ccccc1	?	–	–	–	–
CN(C)c1c([N+](=O)[O-])cc(N2C(=O)C=CC2=O)cc1[N+](=O)[O-]	–	·	35.5µM	·	·
